This note sets out measurements from the supplement of paper PMC12636033.

± gives the standard deviation of the averaged measurements. The full ranking holds about 33,000 sequences; the median of “E-score (rank enrichment, -0.5 to 0.5)” is about -0.0068, and the highest 2% start at about 0.24. Many of the other results were omitted from the sample, so the highest values are more common in it than they were.

The test concerns muMax20 (Max(13-93) K31hArg/K57hArg, M65Nle). The test can be described thus: PBM 8-mer E-score (E-score (rank enrichment, -0.5 to 0.5)); higher = stronger preferential binding. The procedure:
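Protein binding microarray (universal PBM chip covering all 10-mers in fixed probe flanks) with chemically synthesized human Max(13-93) bHLH-LZ analogs (not full-length Max) bearing noncanonical residues (hArg, Tha, Aib, Nle at 65) and aromatic Cys staples. Read-out per 8-mer (and its reverse complement): E-score (rank-based enrichment, -0.5 to 0.5) and Z-score of median probe intensity.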
For the sequence CTAGGGAA, the “PBM 8-mer E-score” value was 0.00576 ± 0.011.

For CCCGAGCA, the “PBM 8-mer E-score” value is 0.00085 ± 0.0024.

For the sequence CATATGAA, the “PBM 8-mer E-score” value was 0.0777 ± 0.049.

Take GCTAGAGC: the “PBM 8-mer E-score” value came out at -0.122 ± 0.12.

As to ATAAAAGG, the “PBM 8-mer E-score” value came out at 0.192 ± 0.058.

As to AGGCGCGG, the “PBM 8-mer E-score” value is -0.125 ± 0.07.

Turning to ACACATGG, the “PBM 8-mer E-score” value was found to be 0.271 ± 0.06.

In the case of GAAGCACC, the “PBM 8-mer E-score” value was determined as -0.0676 ± 0.049.

Consider CAATAAAA, for which the “PBM 8-mer E-score” value was 0.197 ± 0.038.

As to AAACCCCG, the “PBM 8-mer E-score” value is 0.193 ± 0.062.

Consider ACCATTAA, for which the “PBM 8-mer E-score” value stood at 0.348 ± 0.021.

Take GGGCCACA: the “PBM 8-mer E-score” value stood at -0.0874 ± 0.078.

Turning to GCGAAATA, the “PBM 8-mer E-score” value is 0.104 ± 0.11.

On to CGCAGTGC, for which the “PBM 8-mer E-score” value is -0.12 ± 0.2.

Consider CGAGTTTC, for which the “PBM 8-mer E-score” value is 0.112 ± 0.043.

With CCATGTGA, the “PBM 8-mer E-score” value stood at 0.268 ± 0.088.

For AAGTGCAT, the “PBM 8-mer E-score” value is 0.132 ± 0.029.

In the case of AATAGAAC, the “PBM 8-mer E-score” value amounted to 0.0563 ± 0.077.

As to CAAAAGGC, the “PBM 8-mer E-score” value worked out at 0.0129 ± 0.021.

Regarding ACGAGCAG, the “PBM 8-mer E-score” value was -0.0192 ± 0.02.

For CCGTGTAA, the “PBM 8-mer E-score” value is -0.147 ± 0.048.

For the sequence ATGACACG, the “PBM 8-mer E-score” value worked out at 0.238 ± 0.041.

For the sequence TAAATCAA, the “PBM 8-mer E-score” value worked out at 0.261 ± 0.01.

Turning to CCATGTGC, the “PBM 8-mer E-score” value came out at 0.265 ± 0.12.

With GCAATAAC, the “PBM 8-mer E-score” value was 0.138 ± 0.014.

Consider ATATATGA, for which the “PBM 8-mer E-score” value is 0.218 ± 0.069.

On to ATGTAAAT, for which the “PBM 8-mer E-score” value was 0.154 ± 0.09.

In the case of CATTTATA, the “PBM 8-mer E-score” value came out at 0.175 ± 0.032.

Consider GACGGTGC, for which the “PBM 8-mer E-score” value was -0.0722 ± 0.033.

In the case of ATATATGG, the “PBM 8-mer E-score” value stood at 0.258 ± 0.028.

In the case of AATCTTGC, the “PBM 8-mer E-score” value is -0.066 ± 0.042.

In the case of ACTACATC, the “PBM 8-mer E-score” value turned out to be 0.224 ± 0.007.

With CTAACTCA, the “PBM 8-mer E-score” value amounted to 0.0355 ± 0.056.

Regarding GCATTATA, the “PBM 8-mer E-score” value is 0.129 ± 0.031.

Turning to AATGACAC, the “PBM 8-mer E-score” value was 0.161 ± 0.056.

As to CCTTTTCA, the “PBM 8-mer E-score” value was 0.295 ± 0.091.

Regarding GACAAATC, the “PBM 8-mer E-score” value is 0.0884 ± 0.12.

As for ATAAAGCG, the “PBM 8-mer E-score” value was 0.0396 ± 0.047.

Take CCTTGTAG: the “PBM 8-mer E-score” value amounted to -0.0398 ± 0.016.

In the case of AATGACAA, the “PBM 8-mer E-score” value came out at 0.241 ± 0.033.

In the case of CCACCGCA, the “PBM 8-mer E-score” value came out at -0.117 ± 0.1.

In the case of CCCGCGCA, the “PBM 8-mer E-score” value came to -0.124 ± 0.031.

Consider CAATAACA, for which the “PBM 8-mer E-score” value was found to be 0.26 ± 0.066.

For ATTTTGAA, the “PBM 8-mer E-score” value came out at 0.253 ± 0.084.

As for AATCACGC, the “PBM 8-mer E-score” value was determined as 0.196 ± 0.096.

Turning to ATTACTAG, the “PBM 8-mer E-score” value stood at -0.00293 ± 0.05.

Take TGTTATAA: the “PBM 8-mer E-score” value amounted to 0.279 ± 0.056.

Regarding AATACATG, the “PBM 8-mer E-score” value was 0.205 ± 0.015.

Turning to AGCAGTAA, the “PBM 8-mer E-score” value is -0.0641 ± 0.1.

As for GTTCACAA, the “PBM 8-mer E-score” value was -0.0567 ± 0.038.

As to CTCGTCCA, the “PBM 8-mer E-score” value was determined as -0.0336 ± 0.048.

Regarding AATAACCA, the “PBM 8-mer E-score” value turned out to be 0.076 ± 0.0086.

Consider ACAACCAG, for which the “PBM 8-mer E-score” value was 0.062 ± 0.026.

As for ACGTGAGT, the “PBM 8-mer E-score” value amounted to 0.2594 ± 0.0012.

CTCCGAGC: the “PBM 8-mer E-score” value is -0.0246 ± 0.032.

CTGTACAA: the “PBM 8-mer E-score” value turned out to be 0.045 ± 0.052.

Turning to TAAAAATA, the “PBM 8-mer E-score” value is 0.131 ± 0.048.

In the case of GAAACAAC, the “PBM 8-mer E-score” value was 0.00284 ± 0.071.

GGTACCTA: the “PBM 8-mer E-score” value was -0.105 ± 0.16.

ATATGTGG: the “PBM 8-mer E-score” value is 0.261 ± 0.098.

AGCTCGTG: the “PBM 8-mer E-score” value was 0.0196 ± 0.019.

As for CTGTAAAA, the “PBM 8-mer E-score” value is 0.0545 ± 0.043.

On to ATAACACC, for which the “PBM 8-mer E-score” value was 0.134 ± 0.014.

On to ATGTGTAG, for which the “PBM 8-mer E-score” value was 0.239 ± 0.068.

For the sequence AACGCATA, the “PBM 8-mer E-score” value is 0.0704 ± 0.12.

For the sequence CACATACG, the “PBM 8-mer E-score” value was 0.0977 ± 0.026.

Take AGTTGAAG: the “PBM 8-mer E-score” value was determined as 0.0533 ± 0.067.

ACTGAATA: the “PBM 8-mer E-score” value was determined as 0.0784 ± 0.014.

For CTAGCCAG, the “PBM 8-mer E-score” value is -0.0885 ± 0.015.

On to CGCCGACC, for which the “PBM 8-mer E-score” value came to -0.14 ± 0.057.

CACACGTG: the “PBM 8-mer E-score” value was found to be 0.426 ± 0.074.

For the sequence ATTTCAAC, the “PBM 8-mer E-score” value turned out to be 0.146 ± 0.078.

For CCTAAATA, the “PBM 8-mer E-score” value was 0.123 ± 0.022.

On to GACGTGTA, for which the “PBM 8-mer E-score” value was 0.0986 ± 0.0068.

In the case of ATAGCAAG, the “PBM 8-mer E-score” value worked out at 0.248 ± 0.0032.

Regarding CTTAATAC, the “PBM 8-mer E-score” value turned out to be 0.214 ± 0.041.

On to ATCATACG, for which the “PBM 8-mer E-score” value was determined as 0.184 ± 0.071.

With ATTACAGA, the “PBM 8-mer E-score” value was 0.0555 ± 0.062.

As for GCACAACA, the “PBM 8-mer E-score” value is 0.238 ± 0.016.

Regarding GGATAGAA, the “PBM 8-mer E-score” value turned out to be 0.123 ± 0.013.

On to CGTGTATA, for which the “PBM 8-mer E-score” value is 0.2 ± 0.044.

In the case of ACACTGTG, the “PBM 8-mer E-score” value was 0.0421 ± 0.2.

Turning to ACAACCCC, the “PBM 8-mer E-score” value amounted to 0.0696 ± 0.03.

Regarding GGCTCCCA, the “PBM 8-mer E-score” value was determined as -0.218 ± 0.099.

Take ACATGTCA: the “PBM 8-mer E-score” value was 0.0739 ± 0.079.

For CGAGTAAA, the “PBM 8-mer E-score” value is 0.0289 ± 0.1.

For GCTTTTAA, the “PBM 8-mer E-score” value was 0.00199 ± 0.15.

Take GATGCTGC: the “PBM 8-mer E-score” value amounted to -0.0878 ± 0.08.

For AAAGACGG, the “PBM 8-mer E-score” value was found to be 0.0825 ± 0.019.

Regarding AAAATTTT, the “PBM 8-mer E-score” value is 0.305 ± 0.019.

Regarding GACGCCAC, the “PBM 8-mer E-score” value is -0.137 ± 0.094.

Take CTGGGAGC: the “PBM 8-mer E-score” value amounted to -0.247 ± 0.043.

As to CGCACTCA, the “PBM 8-mer E-score” value worked out at -0.0736 ± 0.0069.

With ATCACGTG, the “PBM 8-mer E-score” value turned out to be 0.445 ± 0.064.

For CCATTAAC, the “PBM 8-mer E-score” value is 0.239 ± 0.015.

As to GTTAACTA, the “PBM 8-mer E-score” value is 0.213 ± 0.0029.

Take AATTTATC: the “PBM 8-mer E-score” value amounted to 0.205 ± 0.02.

Take AACGTGTC: the “PBM 8-mer E-score” value came to 0.145 ± 0.043.

Turning to ATTAATCA, the “PBM 8-mer E-score” value worked out at 0.2533 ± 0.00043.
